# Laboratory results taken from PubChem BioAssay (Tox21).
# A number with no mark means an inactive call. Inconclusive results are not listed. Entries that show only a call come without a potency. Active and inactive are the calls of the source. Unless noted, the call rests on the fitted dose curve.
# Experiments:
# [1] = Nuclear factor erythroid 2-related factor 2/antioxidant responsive element (Nrf2/ARE) small molecule agonists: qHTS cell viability counter screen in human keratinocytes (AID 1919968; active means well fitted curve in the direction sought with a large enough effect in the repeat runs; an effect the other way counts as inactive or inconclusive; further: nearly all actives have a fitted effect of over 55% in size; further: potency means the concentration at half of the fitted maximal effect)
# In short: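 Fluorescence read-out from CellTiter-Fluor after 1 h at 37 C. Wells held HaCaT-derived ARE-luciferase reporter cells (1,500/well) treated 23 h with DMSO-dissolved compounds. Run in the same wells as the luciferase agonist read.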
# [2] = Nuclear factor erythroid 2-related factor 2/antioxidant responsive element (Nrf2/ARE) small molecule agonists: luciferase reporter gene qHTS assay in human keratinocytes (AID 1919969); further: nearly all actives have a fitted effect of over 35% in size; further: potency means the concentration at half of the fitted maximal effect
# [3] = biological target: Gonadotropin-releasing hormone receptor (Homo sapiens) (UniProt P30968); assay: Human gonadotropin-releasing hormone receptor (GnRHR) small molecule agonists, calcium flux assay in GnRHR-HEK293 cells (AID 1920063); further: nearly all actives have a fitted effect of over 35% in size
# In short: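 Calcium-dye fluorescence, Ex/Em=480/540, recorded every 1 sec over 3 min after compound addition to GnRHR-HEK293 cells. Cells had been seeded 18 hours earlier and dye-loaded for 1 hour at 37 C. Fifteen concentrations, triplicates.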
# [4] = biological target: KiSS-1 receptor (Homo sapiens) (UniProt Q969F8); assay: Human kisspeptin (KISS1R) small molecule agonists, calcium flux assay in KISS1R-HEK293 cells (AID 1920064; active means well fitted curve in the direction sought with a large enough effect in the repeat runs; an effect the other way counts as inactive or inconclusive)
# In short: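 Calcium flux read-out: kinetic fluorescence at Ex/Em=480/540, 1 s intervals over 3 min, after pin-tool compound addition to dye-loaded KISS1R-HEK293 cells. Fifteen concentrations, triplicates.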
# [5] = G protein-coupled receptor (GPCR) small molecule agonists, calcium flux assay: HEK293 wild type cell line counter screen (AID 1920065)
# In short: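 Agonist mode; 18 h seeding at 37 C, 1 h dye load at 37 C; compounds pinned from DMSO, ATP as positive control; kinetic fluorescence 480/540 nm, 3 min, 1 s reads; 15 concentrations, triplicate.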
# [6] = p53 small molecule agonists, cell-based qHTS assay with human liver microsomes (AID 1963577)
# In short: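 Compounds act here after metabolic activation: human liver microsomes and NADPH, both at 0.5 mg/mL final, were co-added to p53RE-bla cells. Incubation ran 16 h at 37 C, followed by LiveBLAzer detection.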
# [7] = p53 small molecule agonists, cell-based qHTS assay with rat liver microsomes (AID 1963578)
# In short: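 Read-out is beta-lactamase reporter fluorescence (LiveBLAzer, 2 h, room temperature, dark) in p53RE-bla cells treated 16 h at 37 C with compound, rat liver microsomes and NADPH, both 0.5 mg/mL final.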
# [8] = p53 small molecule agonists, cell-based qHTS assay: qHTS cell viability counter screen (AID 1963581); further: nearly all actives have a fitted effect of over 45% in size
# In short: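 Cytotoxicity read-out: ATP-based luminescence (CellTiter-Glo, 30 min RT) measured in the same wells as the p53 reporter assay, HCT-116 p53RE-bla cells, 16 h compound exposure at 37 C.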
# [9] = biological target: 5-hydroxytryptamine receptor 2A (Homo sapiens) (UniProt P28223); assay: 5-hydroxytryptamine receptor 2A (HTR2A) small molecule antagonists, cell-based qHTS assay (AID 1963586); further: nearly all actives have a fitted effect of over 45% in size
# In short: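 CHO cells stably expressing human HTR2A were plated for 18 h at 37 C, then loaded with calcium dye for 1 h. Compounds were preincubated 5 min at room temperature before DOI (4 nM solution) was added. Kinetic fluorescence was read for 3 min.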
# [10] = biological target: 5-hydroxytryptamine receptor 2A (Homo sapiens) (UniProt P28223); assay: 5-hydroxytryptamine receptor 2A (HTR2A) small molecule agonists, cell-based qHTS assay (AID 1963587); further: nearly all actives have a fitted effect of over 30% in size
# In short: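 CHO cells stably expressing human HTR2A, plated 18 h, loaded with calcium dye 1 h at 37 C. Agonist mode: compounds added and intracellular calcium fluorescence recorded kinetically for 2 min at 1 sec intervals.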
# [11] = biological target: Muscarinic acetylcholine receptor M1 (Homo sapiens) (UniProt P11229); assay: Cholinergic receptor muscarinic 1 (CHRM1) small molecule agonists, cell-based qHTS assay (AID 1963589); further: nearly all actives have a fitted effect of over 35% in size
# In short: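 Calcium flux read-out: kinetic fluorescence at 1 sec intervals after pin-tool compound addition to dye-loaded CHRM1-CHO cells (human M1). Agonist mode; 15 concentrations tested in triplicate independent runs.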
# [12] = cAMP Responsive Elements (CRE) small molecule agonists, cell-based qHTS assay (AID 1963590)
# In short: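 Beta-lactamase reporter readout: LiveBLAzer B/G FRET substrate, 2 h at room temperature, added after 3 h compound treatment of CRE-bla HEK 293T cells at 37 C/5% CO2.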
# [13] = cAMP Responsive Elements (CRE) small molecule antagonists, cell-based qHTS assay (AID 1963591; active means well fitted inhibition curve with a large enough effect in the signal ratio in the repeat runs, not every such curve was filed as active; the % refers to the signal ratio)
# In short: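 HEK293T CRE-bla; 18 h preincubation; compound pin-transfer; NKH477 0.25 uM final, 3 h, 37 C; LiveBLAzer FRET substrate 2 h RT.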
# [14] = biological target: D(2) dopamine receptor (Homo sapiens) (UniProt P14416); assay: Dopamine D2 receptor (DRD2) small molecule agonists, cell-based qHTS assay (AID 1963594); further: nearly all actives have a fitted effect of over 35% in size
# In short: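 HEK293 cells stably expressing human DRD2, pre-treated with PDE inhibitor Ro20-1724 (0.1 mM final) and compound 10 min at room temperature, then stimulated with NKH477 (200nM […]) for 30 min. cAMP read by HTRF (665/620 nm).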
# [15] = p53 small molecule agonists, cell-based qHTS assay with rat liver microsomes: qHTS cell viability counter screen (AID 1963580); further: nearly all actives have a fitted effect of over 45% in size; further: potency means the concentration at half of the fitted maximal effect
# In short: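 After the beta-lactamase ratio was read, CellTiter-Glo was added to the same wells and luminescence measured at 30 min; cells had been treated 16 h at 37 C with compounds, rat liver microsomes and NADPH (0.5 mg/mL final each).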
# [16] = biological target: Muscarinic acetylcholine receptor M1 (Homo sapiens) (UniProt P11229); assay: Cholinergic receptor muscarinic 1 (CHRM1) small molecule antagonists, cell-based qHTS assay (AID 1963588); further: nearly all actives have a fitted effect of over 40% in size; further: potency means the concentration at half of the fitted maximal effect
# In short: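 Compounds were tested at 15 concentrations in three independent runs. Dye-loaded CHRM1-CHO cells were exposed 5 min at room temperature before stimulation by acetylcholine added at 50nM. Intracellular calcium was read kinetically on FDSS for 3 min.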
# [17] = biological target: Beta-2 adrenergic receptor (Homo sapiens) (UniProt P07550); assay: Adrenergic beta2 receptor (ADRB2) small molecule antagonists, cell-based qHTS assay (AID 1963592); further: series mostly up to about 92 µM; nearly all actives have a fitted effect of over 50% in size
# In short: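 Assay format: CHO-ADRB2 cells, 18-20hr seeding at 37C/5% CO2, then compound plus 1nM isoproterenol agonist mix for 0.5hr RT. Homogeneous time-resolved fluorescence cAMP detection after 1hr, expressed as 665/615 nm ratio.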
# [18] = biological target: D(2) dopamine receptor (Homo sapiens) (UniProt P14416); assay: Dopamine D2 receptor (DRD2) small molecule antagonists, cell-based qHTS assay (AID 1963595; active means well fitted inhibition curve with a large enough effect in the signal ratio in the repeat runs, with a control signal flat; the % refers to the signal ratio; further: potency means the concentration at half of the fitted maximal effect)
# In short: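 Stable D2 receptor HEK293 line, 24 h after seeding. Compound preincubated 10 min, then quinpirole (12 nM) with forskolin analogue NKH477 (200 nM), 30 min, room temperature. Detection by time-resolved FRET of cAMP.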
# [19] = p53 small molecule agonists, cell-based qHTS assay with human liver microsomes: qHTS cell viability counter screen (AID 1963579); further: nearly all actives have a fitted effect of over 45% in size; further: potency means the concentration at half of the fitted maximal effect
# In short: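 Cells carrying the p53 response-element beta-lactamase reporter are treated for 16 h at 37 C with test compounds in the presence of human liver microsomes and NADPH (both 0.5 mg/mL final); ATP-based CellTiter-Glo luminescence then reports viability.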
# [20] = p53 small molecule agonists, cell-based qHTS assay (AID 1963582; active means well fitted activation curve with a large enough effect in the signal ratio in the repeat runs, not every such curve was filed as active; the % refers to the signal ratio)
# In short: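 Fluorescence intensity read-out of a beta-lactamase reporter under a p53 response element. Cells were exposed to DMSO-dissolved compounds for 16 h at 37 C, then developed with FRET substrate for 2 h at RT.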
# Chain of D(2) dopamine receptor (Homo sapiens) (P14416 whole entry, looked up): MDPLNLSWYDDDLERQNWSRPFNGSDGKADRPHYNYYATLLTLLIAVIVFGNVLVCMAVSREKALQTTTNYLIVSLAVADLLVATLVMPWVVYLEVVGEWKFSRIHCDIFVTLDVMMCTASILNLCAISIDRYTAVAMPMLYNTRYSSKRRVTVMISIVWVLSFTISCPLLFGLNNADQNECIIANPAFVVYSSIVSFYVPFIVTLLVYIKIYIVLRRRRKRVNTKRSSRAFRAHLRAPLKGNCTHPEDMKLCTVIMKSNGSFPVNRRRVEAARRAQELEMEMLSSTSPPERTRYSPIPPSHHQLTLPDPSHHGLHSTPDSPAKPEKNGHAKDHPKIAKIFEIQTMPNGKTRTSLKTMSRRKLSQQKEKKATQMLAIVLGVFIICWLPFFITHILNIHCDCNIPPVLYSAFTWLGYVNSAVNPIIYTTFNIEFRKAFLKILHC
# Chain of Beta-2 adrenergic receptor (Homo sapiens) (P07550 whole entry, looked up): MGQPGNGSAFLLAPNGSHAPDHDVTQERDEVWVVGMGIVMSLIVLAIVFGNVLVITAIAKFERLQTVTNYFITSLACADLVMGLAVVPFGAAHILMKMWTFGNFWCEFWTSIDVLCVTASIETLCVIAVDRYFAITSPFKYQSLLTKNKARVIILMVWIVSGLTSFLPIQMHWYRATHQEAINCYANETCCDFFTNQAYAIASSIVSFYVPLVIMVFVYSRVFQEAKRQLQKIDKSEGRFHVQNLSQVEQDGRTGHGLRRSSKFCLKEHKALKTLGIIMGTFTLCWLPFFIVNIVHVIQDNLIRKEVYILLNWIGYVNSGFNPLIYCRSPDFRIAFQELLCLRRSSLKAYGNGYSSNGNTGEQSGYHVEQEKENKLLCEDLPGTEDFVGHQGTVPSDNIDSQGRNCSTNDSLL
# Chain of Gonadotropin-releasing hormone receptor (Homo sapiens) (P30968 whole entry, looked up): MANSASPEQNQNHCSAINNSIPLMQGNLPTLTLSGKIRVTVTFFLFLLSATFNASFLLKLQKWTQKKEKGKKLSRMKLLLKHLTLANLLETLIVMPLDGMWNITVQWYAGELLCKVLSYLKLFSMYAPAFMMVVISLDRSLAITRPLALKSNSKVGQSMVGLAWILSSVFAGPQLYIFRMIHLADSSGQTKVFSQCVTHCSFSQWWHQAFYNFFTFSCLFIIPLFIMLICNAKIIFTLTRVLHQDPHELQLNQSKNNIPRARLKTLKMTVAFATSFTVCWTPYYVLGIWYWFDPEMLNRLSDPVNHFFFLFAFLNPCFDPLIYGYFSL
# Chain of 5-hydroxytryptamine receptor 2A (Homo sapiens) (P28223 whole entry, looked up): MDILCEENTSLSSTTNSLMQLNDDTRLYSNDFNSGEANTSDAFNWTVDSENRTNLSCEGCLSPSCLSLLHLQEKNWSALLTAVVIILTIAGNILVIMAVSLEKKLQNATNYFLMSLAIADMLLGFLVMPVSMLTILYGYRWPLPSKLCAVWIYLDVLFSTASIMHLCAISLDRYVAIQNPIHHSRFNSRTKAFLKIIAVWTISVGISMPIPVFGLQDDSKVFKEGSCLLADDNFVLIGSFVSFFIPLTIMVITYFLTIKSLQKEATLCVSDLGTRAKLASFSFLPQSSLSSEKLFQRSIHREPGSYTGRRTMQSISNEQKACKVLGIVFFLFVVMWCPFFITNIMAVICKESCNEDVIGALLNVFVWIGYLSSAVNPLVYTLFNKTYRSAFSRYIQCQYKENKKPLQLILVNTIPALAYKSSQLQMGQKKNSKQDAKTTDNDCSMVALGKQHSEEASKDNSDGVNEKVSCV
# Chain of KiSS-1 receptor (Homo sapiens) (Q969F8 whole entry, looked up): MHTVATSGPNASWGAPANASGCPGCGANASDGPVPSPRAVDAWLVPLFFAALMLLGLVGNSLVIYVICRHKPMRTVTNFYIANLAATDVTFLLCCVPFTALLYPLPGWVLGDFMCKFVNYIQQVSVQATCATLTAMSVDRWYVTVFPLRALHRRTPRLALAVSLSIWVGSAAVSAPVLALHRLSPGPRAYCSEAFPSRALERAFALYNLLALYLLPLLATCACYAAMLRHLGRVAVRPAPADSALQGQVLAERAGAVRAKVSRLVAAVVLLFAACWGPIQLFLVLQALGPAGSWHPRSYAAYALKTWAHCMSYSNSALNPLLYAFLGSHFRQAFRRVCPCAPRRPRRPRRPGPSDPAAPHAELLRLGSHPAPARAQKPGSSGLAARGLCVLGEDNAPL
# Chain of Muscarinic acetylcholine receptor M1 (Homo sapiens) (P11229 whole entry, looked up): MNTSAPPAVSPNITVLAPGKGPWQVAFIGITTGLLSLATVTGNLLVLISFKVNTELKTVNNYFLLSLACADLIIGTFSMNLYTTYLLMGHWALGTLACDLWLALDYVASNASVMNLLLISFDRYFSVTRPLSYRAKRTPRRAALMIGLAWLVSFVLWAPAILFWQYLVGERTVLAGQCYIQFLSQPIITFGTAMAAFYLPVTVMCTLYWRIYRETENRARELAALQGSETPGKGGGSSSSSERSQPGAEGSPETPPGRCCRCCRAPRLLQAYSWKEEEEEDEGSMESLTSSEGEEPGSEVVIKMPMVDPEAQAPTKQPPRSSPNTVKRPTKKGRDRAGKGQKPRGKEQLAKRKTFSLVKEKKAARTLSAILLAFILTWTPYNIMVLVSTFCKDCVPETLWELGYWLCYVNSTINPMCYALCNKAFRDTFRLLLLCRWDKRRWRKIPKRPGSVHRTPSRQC
smiles,measurement,setting,value
COS(=O)(=O)C(F)(F)F,Potency,[1],inactive
same,Potency,[2],71.7 µM (active)
same,Potency,[3],inactive
same,outcome,[4],inactive
same,outcome,[5],inactive
same,Potency,[6],inactive
same,Potency,[7],inactive
same,Potency,[8],inactive
same,Potency,[9],inactive
same,Potency,[10],inactive
same,Potency,[11],inactive
same,Potency,[12],inactive
same,Potency,[13],inactive
same,Potency,[14],inactive
Cc1cc(O)ccc1N,Potency,[1],61.4 µM (active)
same,Potency,[2],54.8 µM (active)
same,Potency,[3],inactive
same,outcome,[4],inactive
same,outcome,[5],inactive
same,Potency,[6],inactive
same,Potency,[7],inactive
same,Potency,[15],inactive
same,Potency,[9],inactive
same,Potency,[10],inactive
same,Potency,[16],inactive
same,Potency,[11],inactive
same,Potency,[13],inactive
same,Potency,[17],inactive
same,Potency,[18],inactive
Cc1nnc(C(=O)NC(C)(C)c2nc(C(=O)NCc3ccc(F)cc3)c(O)c(=O)n2C)o1,Potency,[1],inactive
same,Potency,[2],inactive
same,Potency,[3],inactive
same,outcome,[4],inactive
same,outcome,[5],inactive
same,Potency,[6],inactive
same,Potency,[19],inactive
same,Potency,[15],inactive
same,Potency,[8],inactive
same,Potency,[20],inactive
same,Potency,[10],inactive
same,Potency,[16],inactive
same,Potency,[13],inactive
same,Potency,[17],inactive
same,Potency,[18],inactive
NC(=O)c1ccncc1,Potency,[1],inactive
same,Potency,[2],inactive
same,Potency,[3],inactive
same,outcome,[4],inactive
same,outcome,[5],inactive
same,Potency,[6],inactive
same,Potency,[19],inactive
same,Potency,[15],inactive
same,Potency,[8],inactive
same,Potency,[20],inactive
same,Potency,[9],inactive
same,Potency,[10],inactive
same,Potency,[16],inactive
same,Potency,[11],inactive
same,Potency,[12],inactive
same,Potency,[13],inactive
same,Potency,[17],inactive
same,Potency,[18],inactive
Cc1nc2ccccn2c(=O)c1CCN1CCC(C(=O)c2ccc(F)cc2)CC1,Potency,[1],inactive
same,Potency,[2],inactive
same,Potency,[3],inactive
same,outcome,[4],inactive
same,outcome,[5],inactive
same,Potency,[6],inactive
same,Potency,[19],inactive
same,Potency,[15],inactive
same,Potency,[8],inactive
same,Potency,[20],inactive
same,Potency,[9],inactive
same,Potency,[16],inactive
same,Potency,[11],inactive
same,Potency,[12],inactive
same,Potency,[14],inactive
same,Potency,[18],0.531 µM (active)
CN1C[C@@H]2C[C@H]1CN2c1cc2c(cc1F)c(=O)c(C(=O)O)cn2C1CC1,"activity change, negative = cytotoxicity",[1],-0.599% [at 19 µM]
same,"activity, positive = activation",[2],-6.17% [at 19 µM]
same,activity change,[3],"-0.0937% [at 11.8 µM, stronger effect = higher value]"
same,activation,[4],-1.39% [at 15.8 µM]
same,activation,[5],0.573% [at 11.8 µM]
same,activation,[6],9.29% [at 13.5 µM]
same,"activity change, negative = cytotoxicity",[19],13.7% [at 13.5 µM]
same,"activity change, negative = cytotoxicity",[15],4.47% [at 13.5 µM]
same,"activity change, negative = cytotoxicity",[8],10.7% [at 13.5 µM]
same,activation,[20],6.22% [at 13.5 µM]
same,"activity change, negative = inhibition",[13],13.7% [at 18.9 µM]
same,"activity change, negative = inhibition",[17],-1.81% [at 19 µM]
same,activation,[14],2.8% [at 19 µM]
same,"activity change, negative = inhibition",[18],-0.654% [at 18.9 µM]
CN(C[C@@H](CC[N+]12CCC(C3CCCCC3)(CC1)CC2)c1ccc(Cl)c(Cl)c1)C(=O)c1cc(C(F)(F)F)cc(C(F)(F)F)c1,Potency,[1],61.1 µM (active)
same,Potency,[2],24.3 µM (active)
same,Potency,[3],inactive
same,outcome,[4],inactive
same,outcome,[5],inactive
same,Potency,[6],inactive
same,Potency,[19],36.3 µM (active)
same,Potency,[15],40.8 µM (active)
same,Potency,[8],inactive
same,Potency,[9],inactive
same,Potency,[10],inactive
same,Potency,[16],0.0942 µM (active)
same,Potency,[11],inactive
CCCc1ncc(C(=O)O)s1,Potency,[1],inactive
same,Potency,[2],inactive
same,Potency,[3],inactive
same,outcome,[4],inactive
same,outcome,[5],inactive
same,Potency,[6],inactive
same,Potency,[19],inactive
same,Potency,[15],inactive
same,Potency,[8],inactive
same,Potency,[20],inactive
same,Potency,[9],inactive
same,Potency,[10],inactive
same,Potency,[16],inactive
same,Potency,[11],inactive
same,Potency,[12],inactive
same,Potency,[13],inactive
same,Potency,[14],inactive
same,Potency,[18],inactive
